{
  "source": "PubChem BioAssay (Tox21)",
  "note": "Results filed as inconclusive are left out. The source made the active and inactive calls. The call rests on the fitted dose curve; in most records, active means well fitted cell-killing curve with a large enough effect in the repeat runs; inconclusive means weak or mixed curves, or effect the other way; inactive means no such curve, though single readings can be large or run the other way.",
  "data": [
    {"test": "qHTS assay for small molecule activators of the heat shock response signaling pathway - cell viability counter screen (AID 743209); further: nearly all actives have a fitted effect of over 50% in size", "details": "HSE-bla HeLa viability, CellTiter-Glo luminescence, 5 h; series mostly up to 62.6 µM", "method_in_brief": "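Quantitative HTS format, Tox21 10K library. HeLa cells carrying an HSE-driven beta-lactamase reporter were treated 5 h at 37 C, then assessed for viability by CellTiter-Glo luminescence.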", "values": [
      {"molecule": "C[C@]12C=CC(=O)C=C1CC[C@@H]1[C@@H]2[C@@H](O)C[C@@]2(C)[C@H]1CC[C@]2(O)C(=O)CO", "outcome": "inactive"},
      {"molecule": "Cc1ccc(S(=O)(=O)NC(=O)NN2CCCCCC2)cc1", "outcome": "inactive"},
      {"molecule": "Nc1ccc(O)c(C(=O)O)c1", "outcome": "inactive"},
      {"molecule": "NC(=O)NC1NC(=O)NC1=O", "note": "(stereo unspecified)", "outcome": "inactive"},
      {"molecule": "OCCc1ccccc1", "outcome": "inactive"},
      {"molecule": "CC(=O)NS(=O)(=O)c1ccc(N)cc1", "outcome": "inactive"},
      {"molecule": "O=C(O)c1cccc([N+](=O)[O-])c1", "outcome": "inactive"},
      {"molecule": "CCOc1ccc(NC(=O)CC(C)O)cc1", "note": "(stereo unspecified)", "outcome": "inactive"},
      {"molecule": "CC(O)CN(CCN(CC(C)O)CC(C)O)CC(C)O", "note": "(stereo unspecified)", "outcome": "inactive"},
      {"molecule": "O=C(O)c1cc(N=Nc2ccc(S(=O)(=O)Nc3ccccn3)cc2)ccc1O", "outcome": "inactive"},
      {"molecule": "NNC(=O)c1ccncc1", "outcome": "inactive"},
      {"molecule": "O=c1ccc2ccccc2o1", "outcome": "inactive"},
      {"molecule": "NC(=O)c1cnccn1", "outcome": "inactive"},
      {"molecule": "CC(=O)OCC(COC(C)=O)OC(C)=O", "outcome": "inactive"},
      {"molecule": "CCCCOC(=O)CC(CC(=O)OCCCC)(OC(C)=O)C(=O)OCCCC", "outcome": "inactive"},
      {"molecule": "O=C(O)CCCCC(=O)O", "outcome": "inactive"},
      {"molecule": "O=C(O)CCCCCCCC(=O)O", "outcome": "inactive"},
      {"molecule": "O=C(O)c1cccnc1", "outcome": "inactive"},
      {"molecule": "O=C(O)CS", "outcome": "inactive"},
      {"molecule": "C/C=C/c1ccc(OC)cc1", "outcome": "inactive"},
      {"molecule": "O=C(c1ccccc1)c1ccccc1", "outcome": "inactive"},
      {"molecule": "CCCNC(=O)NS(=O)(=O)c1ccc(Cl)cc1", "outcome": "inactive"},
      {"molecule": "c1ccc2[nH]ccc2c1", "outcome": "inactive"},
      {"molecule": "CC(=O)Nc1nnc(S(N)(=O)=O)s1", "outcome": "inactive"},
      {"molecule": "O=C1CN(/N=C/c2ccc([N+](=O)[O-])o2)C(=O)N1", "outcome": "inactive"},
      {"molecule": "O=C(O)CCC(=O)O", "outcome": "inactive"},
      {"molecule": "CCCN(CCC)S(=O)(=O)c1ccc(C(=O)O)cc1", "outcome": "inactive"},
      {"molecule": "CCCCC(CC)COC(=O)/C=C/c1ccc(OC)cc1", "note": "(stereo unspecified)", "outcome": "inactive"},
      {"molecule": "COc1ccc2[nH]cc(CCNC(C)=O)c2c1", "outcome": "inactive"},
      {"molecule": "Cn1c(=O)c2[nH]cnc2n(C)c1=O", "outcome": "inactive"},
      {"molecule": "Nc1ccc(S(=O)(=O)Nc2nccs2)cc1", "outcome": "inactive"},
      {"molecule": "O=S(=O)(O)c1ccc2cc(O)ccc2c1", "outcome": "inactive"},
      {"molecule": "O=C1NC(=O)c2ccccc21", "outcome": "inactive"},
      {"molecule": "CCCCC1C(=O)N(c2ccccc2)N(c2ccccc2)C1=O", "outcome": "inactive"},
      {"molecule": "Cc1cn([C@H]2C[C@H](N=[N+]=[N-])[C@@H](CO)O2)c(=O)[nH]c1=O", "outcome": "inactive"},
      {"molecule": "Cc1ccc(O)cc1", "outcome": "inactive"}
    ]}
  ]
}
